The record followed here is PubChem BioAssay.

Assay [1] deals with Plasmodium falciparum Sir2 (PF13_0152, Sir2A). Kind of assay: Plasmodium falciparum Sir2A binding compounds – biochemical, small-molecule microarray, 635 nm fluorescence, primary screen (AID 1098).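 Note: score merges spot fluorescence intensity with its signal-to-noise ratio.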 As to conditions: fluorescence 635 nm, higher = more signal.
Assay [2] in a line: probe aDKK1 binding to arrayed compounds – biochemical, biotinylated probe, 635/667 nm fluorescence, primary screen (AID 1099).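 Note: score merges 667nm spot fluorescence with signal to noise across triplicate slides.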 Conditions: small-molecule microarray, higher = more signal.
A short description of assay [3]: probe aCHRDL2 binding to arrayed compounds – biochemical, biotinylated probe, 635/667 nm fluorescence, primary screen (AID 1100). As to conditions: small-molecule microarray, higher = more signal.
Assay [4] is described as follows: change in splice reporter luminescence, either direction, cell-based, HEK293, spliceosome inhibition project, primary screen (AID 1101).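 Note: HEK293 cells carrying a splicing-competent luciferase reporter gene; test concentration not given here.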 As to conditions: HEK293 splicing luciferase reporter, 24 h, higher = more signal, called active from +8 up or from −8 down.
The target of assay [5] is Fibroblast growth factor 10 (Homo sapiens) (UniProt O15520). Kind of assay: compounds binding fibroblast growth factor 10 – biochemical, small-molecule microarray, 635 nm fluorescence, primary screen (AID 1102). As to conditions: FGF10 binding, fluorescence 635 nm, higher = more signal.
Fibroblast growth factor 10 (Homo sapiens), sequence (O15520 whole entry, looked up): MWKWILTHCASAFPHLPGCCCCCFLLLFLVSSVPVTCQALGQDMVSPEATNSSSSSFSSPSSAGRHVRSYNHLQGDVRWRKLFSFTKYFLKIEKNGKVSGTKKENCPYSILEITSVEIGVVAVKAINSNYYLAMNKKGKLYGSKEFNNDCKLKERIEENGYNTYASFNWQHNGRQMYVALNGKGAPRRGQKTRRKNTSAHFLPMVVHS
The test system of assay [6] is glycogen synthase kinase-3 (GSK3A per assay name; protocol says GSK3B). Description: compounds binding glycogen synthase kinase-3 – biochemical, small-molecule microarray, 635 nm fluorescence, GSK3A, primary screen (AID 1103). Note: the record names both GSK3A and GSK3B. As to conditions: fluorescence 635 nm, higher = more signal.
Assay [7] has as its target Epidermal growth factor receptor (Homo sapiens) (UniProt P00533). Description: compounds binding epidermal growth factor receptor – biochemical, small-molecule microarray, 635 nm fluorescence, primary screen (AID 1104).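 Note: score merges 667 nm emission intensity with spot signal to noise over triplicate slides.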 As to conditions: EGFR binding, higher = more signal.
In assay [8] the target is Follistatin-related protein 3 (Homo sapiens) (UniProt O95633). Kind of assay: compounds binding follistatin-related protein 3 – biochemical, small-molecule microarray, 635 nm fluorescence, primary screen (AID 1105).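 Note: score merges emission near 667 nm and signal to noise per printed spot across three slides.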 As to conditions: FSTL3 binding, higher = more signal.
Follistatin-related protein 3 (Homo sapiens), sequence (O95633 whole entry, looked up): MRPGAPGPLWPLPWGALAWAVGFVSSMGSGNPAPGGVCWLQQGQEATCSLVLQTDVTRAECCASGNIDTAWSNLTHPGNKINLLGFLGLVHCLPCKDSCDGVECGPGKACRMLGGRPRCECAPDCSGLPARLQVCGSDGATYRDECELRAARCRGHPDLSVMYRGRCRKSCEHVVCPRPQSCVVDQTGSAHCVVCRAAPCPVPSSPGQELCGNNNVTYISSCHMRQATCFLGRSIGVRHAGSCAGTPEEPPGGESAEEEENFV
The target in assay [9] is Dickkopf-related protein 1 (Homo sapiens) (UniProt O94907). Kind of assay: small molecules binding DKK1 protein – biochemical, small-molecule microarray, 635 nm fluorescence scan, primary screen (AID 1106).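 Note: score merges emission near 667 nm with signal to noise over three replicate slides.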 Conditions: higher = more signal.
Dickkopf-related protein 1 (Homo sapiens), sequence (O94907 whole entry, looked up): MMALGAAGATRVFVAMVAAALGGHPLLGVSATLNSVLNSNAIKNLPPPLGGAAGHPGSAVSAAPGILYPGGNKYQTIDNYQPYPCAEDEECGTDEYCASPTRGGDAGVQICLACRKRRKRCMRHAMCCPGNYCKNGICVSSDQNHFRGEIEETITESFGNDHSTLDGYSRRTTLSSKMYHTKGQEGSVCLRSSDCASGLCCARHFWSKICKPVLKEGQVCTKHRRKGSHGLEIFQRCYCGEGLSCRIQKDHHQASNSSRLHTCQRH
For assay [10], the system named is Inhibin beta A chain (activin A). Description: small molecules binding activin A – biochemical, small-molecule microarray, 635 nm fluorescence scan, primary screen (AID 1107).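 Note: mouse activin A protein probed at 4.33 µg/mL on printed slides; score merges bound-protein fluorescence near 667 nm with spot signal-to-noise.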 Conditions: INHBA, higher = more signal.
Assay [11] has as its system Human papillomavirus type 1a protein E7 (residues 44-93). Description: small molecules binding HPV E7 44-93 – biochemical, small-molecule microarray, residues 44-93, 635 nm fluorescence, primary screen (AID 1108).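 Note: E7 fragment applied at 1 µg/mL in TBST for 1 h at 4 C; score combines spot fluorescence with its signal to noise ratio.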 Conditions: fluorescence 635 nm, higher = more signal.
Assay [12] can be described thus: hepatitis C replication reporter changes, two-sided – Huh7 cells, luciferase reporter, HCV replication inhibitor project, primary screen (AID 1109).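 Note: huh7 hepatoma cells harbouring a luciferase neomycin HCV replicon reporter; luciferase luminescence as measure of HCV replicon replication; test concentration not given here.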 Conditions: Huh7 HCV replicon luciferase reporter, 48 h; higher = more signal.
Assay [13] deals with Left-right determination factor 2 (Homo sapiens) (UniProt O00292). Description: small molecules binding LEFTY2 protein – biochemical, small-molecule microarray, 635 nm fluorescence scan, primary screen (AID 1110). As to conditions: higher = more signal.
Left-right determination factor 2 (Homo sapiens), sequence (O00292 whole entry, looked up): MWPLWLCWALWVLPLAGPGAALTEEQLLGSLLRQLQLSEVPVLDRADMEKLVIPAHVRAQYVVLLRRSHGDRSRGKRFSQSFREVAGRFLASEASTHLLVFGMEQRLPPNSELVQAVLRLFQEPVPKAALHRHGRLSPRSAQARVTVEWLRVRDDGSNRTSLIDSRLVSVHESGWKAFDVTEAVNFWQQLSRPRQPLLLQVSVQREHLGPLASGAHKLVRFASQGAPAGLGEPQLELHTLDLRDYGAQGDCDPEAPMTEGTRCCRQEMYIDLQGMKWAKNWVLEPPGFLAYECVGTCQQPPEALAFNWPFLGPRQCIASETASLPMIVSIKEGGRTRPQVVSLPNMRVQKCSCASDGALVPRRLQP
Assay [14] has as its target Calmodulin-1 (Homo sapiens) (UniProt P0DP23). Kind of assay: small molecules binding calmodulin-1 with EGTA – biochemical, small-molecule microarray, Cy5-labelled CALM1, profiling panel (AID 1111).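 Note: labelled calmodulin applied in Tris saline Tween buffer holding calcium plus EGTA and DTT.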 Conditions: Cy5-CALM1 binding fluorescence, higher = more signal.
For assay [15] the target is unchanged. Kind of assay: small molecules binding Ca-loaded calmodulin-1 – biochemical, small-molecule microarray, Cy5-labelled CALM1, plus calcium, artefact control for SMM control-protein annotation, profiling panel (AID 1112).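 Note: score merges spot fluorescence with signal to noise from triplicate slides.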 Conditions: Cy5-CALM1 binding fluorescence, higher = more signal.
The nature of assay [16]: probe aWnt5a binding to arrayed compounds – biochemical, biotinylated probe, 635/667 nm fluorescence, primary screen (AID 1113).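 Note: score merges 667 nm fluorescence intensity with signal-to-noise per printed feature.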 As to conditions: small-molecule microarray, higher = more signal.
The nature of assay [17]: probe aShh binding to arrayed compounds – biochemical, biotinylated probe, 635/667 nm fluorescence, primary screen (AID 1114).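 Note: probe is biotin-labelled aShh protein from a stem cell growth factor screen; measures binding of labelled protein to compounds printed on the slide; score merges feature fluorescence at 667 nm with signal-to-noise.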 As to conditions: small-molecule microarray, higher = more signal.
Assay [18] can be described thus: probe aNog binding to arrayed compounds – biochemical, biotinylated probe, 635/667 nm fluorescence, primary screen (AID 1115).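 Note: probe is biotinylated aNog protein used at 0.15 µg/mL for 1 h at 4 C; z-score combines 667 nm fluorescence of each spot with its signal to noise.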 Conditions: small-molecule microarray, higher = more signal.
Assay [19] has as its target Torsin-1A-interacting protein 1 (Homo sapiens) (UniProt Q5JTV8). Description: compound microarray binding of lysate hLAP1 – cell lysate, small-molecule microarray, COS7 lysate, 635/667 nm fluorescence, primary screen (AID 1116). As to conditions: 635 nm fluorescence, higher = more signal.
Assay [20] addresses Alpha-bungarotoxin (Bungarus multicinctus) (UniProt P60615). Kind of assay: compounds binding labelled alpha-BTX control protein – biochemical, small-molecule microarray, Alexa647 label, 635/667 nm fluorescence, artefact control for SMM control protein annotation, profiling panel (AID 1117). As to conditions: alpha-BTX-A647 binding fluorescence, higher = more signal.

Structures are written as SMILES. Active and inactive are the calls of the source.

Alpha-bungarotoxin (Bungarus multicinctus), sequence (P60615 whole entry, looked up): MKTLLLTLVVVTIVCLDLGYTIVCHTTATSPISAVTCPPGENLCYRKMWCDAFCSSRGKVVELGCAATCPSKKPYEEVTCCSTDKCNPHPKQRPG
Torsin-1A-interacting protein 1 (Homo sapiens), sequence (Q5JTV8 whole entry, looked up): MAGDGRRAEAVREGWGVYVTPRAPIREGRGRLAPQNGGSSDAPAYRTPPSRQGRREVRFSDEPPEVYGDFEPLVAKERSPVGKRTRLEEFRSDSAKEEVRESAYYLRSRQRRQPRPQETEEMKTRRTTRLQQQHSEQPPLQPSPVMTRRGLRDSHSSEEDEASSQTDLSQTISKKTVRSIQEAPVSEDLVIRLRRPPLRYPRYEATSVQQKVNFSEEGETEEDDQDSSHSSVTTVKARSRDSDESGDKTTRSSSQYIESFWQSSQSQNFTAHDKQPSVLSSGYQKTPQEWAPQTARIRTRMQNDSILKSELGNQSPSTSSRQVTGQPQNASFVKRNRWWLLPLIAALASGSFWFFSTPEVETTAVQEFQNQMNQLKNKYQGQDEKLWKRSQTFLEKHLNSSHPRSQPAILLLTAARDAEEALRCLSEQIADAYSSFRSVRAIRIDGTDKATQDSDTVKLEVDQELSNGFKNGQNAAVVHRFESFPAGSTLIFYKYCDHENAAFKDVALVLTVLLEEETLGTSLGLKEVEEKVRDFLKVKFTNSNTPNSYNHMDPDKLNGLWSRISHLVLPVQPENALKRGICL
Epidermal growth factor receptor (Homo sapiens), sequence (P00533 whole entry, looked up): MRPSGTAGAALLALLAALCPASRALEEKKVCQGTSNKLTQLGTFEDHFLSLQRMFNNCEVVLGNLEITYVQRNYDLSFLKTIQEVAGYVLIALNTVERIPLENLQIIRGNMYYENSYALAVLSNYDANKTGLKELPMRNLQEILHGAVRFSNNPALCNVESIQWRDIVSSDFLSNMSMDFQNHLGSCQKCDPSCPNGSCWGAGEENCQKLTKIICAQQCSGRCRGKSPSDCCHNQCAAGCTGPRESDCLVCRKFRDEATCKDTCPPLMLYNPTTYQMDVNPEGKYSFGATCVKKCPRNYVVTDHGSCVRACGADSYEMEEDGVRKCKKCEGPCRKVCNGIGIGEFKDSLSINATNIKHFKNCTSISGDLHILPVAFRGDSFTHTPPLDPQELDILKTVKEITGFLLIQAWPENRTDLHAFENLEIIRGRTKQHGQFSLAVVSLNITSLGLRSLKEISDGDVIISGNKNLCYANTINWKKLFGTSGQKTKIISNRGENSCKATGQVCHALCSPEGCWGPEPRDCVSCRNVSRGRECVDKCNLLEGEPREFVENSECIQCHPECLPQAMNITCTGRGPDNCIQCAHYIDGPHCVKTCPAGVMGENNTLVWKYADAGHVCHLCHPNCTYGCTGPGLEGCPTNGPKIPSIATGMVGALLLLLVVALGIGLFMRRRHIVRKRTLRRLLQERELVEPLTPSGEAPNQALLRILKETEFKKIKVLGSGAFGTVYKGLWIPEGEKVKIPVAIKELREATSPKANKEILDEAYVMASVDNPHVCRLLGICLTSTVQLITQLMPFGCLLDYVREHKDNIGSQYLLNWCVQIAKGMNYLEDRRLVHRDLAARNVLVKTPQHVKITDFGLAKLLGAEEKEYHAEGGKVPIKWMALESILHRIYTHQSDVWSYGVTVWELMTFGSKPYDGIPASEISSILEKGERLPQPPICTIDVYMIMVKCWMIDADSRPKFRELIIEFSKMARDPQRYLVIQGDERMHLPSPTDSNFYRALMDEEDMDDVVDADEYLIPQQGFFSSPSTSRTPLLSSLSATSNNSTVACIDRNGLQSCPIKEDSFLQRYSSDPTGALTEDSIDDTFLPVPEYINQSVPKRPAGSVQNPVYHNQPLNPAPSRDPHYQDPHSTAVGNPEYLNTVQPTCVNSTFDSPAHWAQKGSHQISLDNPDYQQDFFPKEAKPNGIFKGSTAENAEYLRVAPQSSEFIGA

Regarding `[N-]=[N+]=Nc1ccccc1C[C@@]1(C(=O)NCC(O)CO)N=C(c2ccc(OCCCO)cc2)O[C@@H]1c1ccccc1N=[N+]=[N-]` (stereo not given in full), the composite z-score was 1.05 in assay [1]; 0.106 in assay [2]; 1.09 in [3]; 0.233 in assay [5]; 0.446 in assay [6]; -0.283 in assay [7]. Further, the composite z-score is 0.855 in assay [8]; -0.67 in assay [9]; 1.33 in assay [10]; 0.796 in assay [11]; -0.458 in [13]; 2.15 in [14]. Besides, the composite z-score in assay [15] is 0.176; in assay [16] it was 0.0586; in assay [17] it was 0.348; in [18], -0.596; in assay [19], 1.64; in assay [20] it was 0.427. Besides, the values for the z-score in assay [4] and in [12] were 8.25 (active) and -3.13, respectively.

With `C=CCNC(=O)[C@H]1[C@@H]2C(=O)O[C@@H](c3ccccc3)[C@@H](c3ccccc3)N2[C@@H](c2ccc(O)cc2)[C@]12C(=O)Nc1ccc(C#CCC(C(=O)OC)C(=O)OC)cc12`, the composite z-score was -0.147 in [1]; 0.199 in assay [2]; 0.599 in [3]; 0.727 in assay [5]; 1.04 in assay [6]; -0.195 in assay [7]. Also, the composite z-score is 0.339 in assay [8]; 0.415 in [9]; 1.08 in assay [10]; -0.952 in assay [11]; -0.243 in assay [13]; -0.416 in assay [14]. In addition, the composite z-score in assay [15] is -0.401; in assay [16], -0.0495; in assay [17] it was 0.171; in assay [18], -0.302; in assay [19] it was 0.49; in assay [20], 0.0559. For the same compound, the z-score is -0.0204 (inactive) in [4] and -0.174 in [12].

As to `CCCCC(=C=CC[C@H](O)c1ccccc1OCCO)CCO`, the composite z-score in [1] is 0.653; in assay [2] it was -0.182; in [3], -0.0244; in assay [5], 0.27; in assay [6], -0.123; in assay [7], -0.689. Further, the composite z-score was -0.569 in assay [8]; -0.429 in [9]; 0.754 in assay [10]; 0.5 in assay [11]; -0.115 in assay [13]; -0.541 in assay [14]. For the same compound, the composite z-score in [15] was -0.533; in assay [16], -0.0031; in [17] it was -0.108; in assay [18] it was 0.0796; in [19] it was 0.228; in [20], 0.124. In addition, the values for the z-score in assay [4] and in [12] were -0.25 (inactive) and -1.69, respectively.

On to `CC(C)C[C@H]1NC(=O)CNC(=O)[C@@]23C(=O)N[C@@H](Cc4ccccc4)C2[C@H](C)[C@@]2(C)O[C@H]2C3/C=C/C/C=C\CNC1=O` (stereo not given in full), for which the composite z-score in assay [1] was 0.288; in assay [2], -0.129; in assay [3] it was -0.671; in assay [5], 0.749; in assay [6], 0.407; in assay [7], 0.181. The composite z-score in assay [8] was 0.811; in assay [9] it was 0.267; in assay [10], 1.48; in [11], 0.0774; in assay [13], 0.715; in [14], -0.322. In addition, the composite z-score in assay [15] was -0.833; in assay [16], -0.169; in [17] it was -0.221; in [18], -0.0315; in assay [19], -0.0248; in assay [20] it was -0.188. Also, the z-score in assay [4] was 0.187 (inactive); in assay [12], 0.238.

Take `COc1cc(Cc2cc3c(c(CCc4ccccc4)n2)[Si](C(C)C)(C(C)C)O[C@H]3c2ccccc2)cc(OC)c1OC`: the composite z-score in [1] was 1.05; in assay [2], 0.0709; in [3] it was 0.366; in assay [5] it was -0.507; in assay [6], -1.04; in assay [7], -0.4. Besides, the composite z-score in assay [8] is -0.617; in assay [9], -0.308; in assay [10], 0.87; in [11] it was -1.18; in [13], 0.151; in assay [14] it was -0.448. Also, the composite z-score in assay [15] is -0.425; in assay [16] it was -0.0107; in assay [17], -0.138; in assay [18] it was -0.0827; in assay [19] it was 0.415; in [20], 0.537. For the same compound, the z-score in assay [4] is -1.06 (inactive); in assay [12] it was -2.37.
